Measured values published in PubChem BioAssay AID2528 (National Center for Advancing Translational Sciences (NCATS), 2010).
The whole screen tested about 350,000 compounds, of which about 700 (0.2%) were called active. Entries that show only a call come without a potency. Calls follow the shape of the dose curve; as a rule, active = well fitted inhibition curve with a large enough effect; inconclusive = small, poorly fitted or top-dose-only effect; inactive = flat fitted curve, though single readings scatter. This excerpt belongs to a sample that is enriched for actives.

These compounds were tested against RecQ-like DNA helicase BLM (Homo sapiens) (UniProt P54132) (assay: qHTS Assay for Inhibitors of Bloom's syndrome helicase (BLM)). Details: recombinant BLM DNA unwinding, fluorescence dequenching; series mostly up to 56.1 µM.
From the text: Survival of cells and the faithful propagation of the genome depend on elaborate mechanisms of detecting and repairing DNA damage. Treatment of advanced cancer relies on radiation therapy or chemotherapy, which kill cancer cells by causing extensive DNA damage. It is often found, that cancer cells develop resistance to therapy through enhanced activity of DNA repair functions; this has led to an increased interest in developing drugs that interfere with DNA repair, which could sensitize cancer cells to conventional therapy.
This validation qHTS assay pertains to human BLM, which is important in resolving abnormal DNA structures formed during replication or homologous recombination. Shutting down the expression of BLM leads to chromosomal instability and higher radiation sensitivity in cultured cells.
The validation assay was a fluorescence quenching based kinetic qHTS for BLM Helicase DNA unwinding. The activity was measured as ATP-dependent separation of a 20-bp DNA duplex extended by 30-nt single-stranded tails (forked duplex). The forked DNA substrate was tagged with rhodamine fluorophore (carboxytetramethyl rhodamine, TAMRA) and BHQ-2 (Black Hole Quencher 2) dark quencher. Strand separation results in an increase in the fluorescence of TAMRA (excitation 525 nm, emission 598 nm). This substrate construct operates in a red-shifted region where very few compound library members have been noted to fluoresce (PubChem AIDs 593 and 594). An additional feature of the assay is the inclusion of 2.5 ug/ml poly (dIdC), to reduce interference by compounds such as DNA intercalators, a major source of false inhibitors.
Ian Hickson, University of Oxford
Opher Gileadi, Structural Genomics Consortium, University of Oxford
Screening Center PI: Austin, C.P.
Screening Center: NIH Chemical Genomics Center [NCGC]
Three uL of reaction buffer (25 mM Tris-HCl (pH 8.0), 5 mM NaCl, 2 mM MgCl2, 1mM DTT, 0.01% Tween- 20, and 2.5 ug/ml poly(dI-dC), including enzyme (50 nM BLM), were dispensed into a 1536-well Greiner black assay plate via solenoid-valve based nanoliter dispensers. Compounds (23 nl each in columns 5-48) and control (23 nl each in column 2 as dose-response) were transferred via a Kalypsys pintool equipped with a 1536-pin array. The plates were incubated for 15 min at room temperature, and then 1 ul of substrates (200 nM DNA and 2 mM ATP, final concentrations) was added to start the reaction. The plate was transferred into a ViewLux high-throughput CCD imager where the reaction progress was measured in a discontinuous kinetic mode (two reads spaced 2 hours apart, with intermediate room temperature incubation of the covered assay plate) by using standard red-fluorescence optics (excitation filter 525 nm, emission filter 598 nm). Enzyme-free and vehicle (DMSO) controls were included for signal normalization.
Also: nearly all actives have a fitted effect of over 35% in size.
Potency is read from the fitted curve at half-maximal effect.

Sequence of RecQ-like DNA helicase BLM (Homo sapiens) (P54132 whole entry, looked up): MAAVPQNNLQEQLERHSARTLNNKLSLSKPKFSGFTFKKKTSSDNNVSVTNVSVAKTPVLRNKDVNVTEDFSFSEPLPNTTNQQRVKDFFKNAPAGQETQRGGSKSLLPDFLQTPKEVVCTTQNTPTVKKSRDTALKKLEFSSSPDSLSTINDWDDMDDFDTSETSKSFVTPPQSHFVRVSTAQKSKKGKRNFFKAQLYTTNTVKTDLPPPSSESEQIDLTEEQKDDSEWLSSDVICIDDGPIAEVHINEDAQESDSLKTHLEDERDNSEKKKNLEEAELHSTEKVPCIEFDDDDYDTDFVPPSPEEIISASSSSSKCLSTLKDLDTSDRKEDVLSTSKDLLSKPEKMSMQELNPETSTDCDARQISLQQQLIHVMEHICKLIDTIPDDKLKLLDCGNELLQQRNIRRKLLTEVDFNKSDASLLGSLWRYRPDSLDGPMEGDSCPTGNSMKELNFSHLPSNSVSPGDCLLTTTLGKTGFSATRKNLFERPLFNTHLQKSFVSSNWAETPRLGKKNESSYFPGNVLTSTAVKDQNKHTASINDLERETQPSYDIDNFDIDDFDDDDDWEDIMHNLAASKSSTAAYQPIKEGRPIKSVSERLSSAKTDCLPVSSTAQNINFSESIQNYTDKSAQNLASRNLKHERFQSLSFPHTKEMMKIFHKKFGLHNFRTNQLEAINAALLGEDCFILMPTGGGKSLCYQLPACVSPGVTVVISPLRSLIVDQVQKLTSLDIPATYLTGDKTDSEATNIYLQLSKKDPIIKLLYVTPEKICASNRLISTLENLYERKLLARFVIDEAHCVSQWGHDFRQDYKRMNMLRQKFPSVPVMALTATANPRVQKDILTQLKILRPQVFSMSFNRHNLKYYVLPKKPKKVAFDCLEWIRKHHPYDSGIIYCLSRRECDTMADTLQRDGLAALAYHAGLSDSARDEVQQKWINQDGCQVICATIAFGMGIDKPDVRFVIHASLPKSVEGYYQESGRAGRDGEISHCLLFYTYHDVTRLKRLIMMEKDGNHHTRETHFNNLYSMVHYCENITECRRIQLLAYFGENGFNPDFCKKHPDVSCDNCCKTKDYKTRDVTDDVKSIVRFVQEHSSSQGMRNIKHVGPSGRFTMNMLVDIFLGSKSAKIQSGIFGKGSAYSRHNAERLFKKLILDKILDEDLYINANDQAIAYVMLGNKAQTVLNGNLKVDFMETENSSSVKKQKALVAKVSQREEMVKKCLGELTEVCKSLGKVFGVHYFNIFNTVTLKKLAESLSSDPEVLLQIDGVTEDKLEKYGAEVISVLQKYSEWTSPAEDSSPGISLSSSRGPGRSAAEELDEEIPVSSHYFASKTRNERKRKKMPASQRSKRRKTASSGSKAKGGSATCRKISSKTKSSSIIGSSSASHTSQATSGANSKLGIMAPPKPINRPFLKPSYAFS

`O=C(OCC1O[C@@H](OC(=O)c2cc(O)c(O)c(O)c2)[C@@H](OC(=O)c2cc(O)c(O)c(O)c2)[C@@H](OC(=O)c2cc(O)c(O)c(O)c2)[C@@H]1OC(=O)c1cc(O)c(O)c(O)c1)c1cc(O)c(O)c(O)c1` (stereo not given in full) was tested. Which Potency did it give?
Its Potency is 0.501 µM (active).

How did the Potency turn out when `CCN(CC)c1nc(C)cc(OP(=S)(OC)OC)n1` was run?
The Potency was “inactive”.

For `COc1ccc(N2C(=O)/C(=C/c3ccco3)C(=O)NC2=S)cc1`, which Potency is on record?
The Potency was 12.6 µM (active).

For `COc1cccc(N2C(=O)NC(=O)/C(=C\c3ccc([N+](=O)[O-])s3)C2=O)c1`, which Potency is on record?
Its Potency is “inactive”.

How did the Potency turn out when `C[C@]12O[C@H](C[C@@]1(O)C(=O)O)n1c3ccccc3c3c4c(c5c6ccccc6n2c5c31)CNC4=O` was run?
Its Potency is “inactive”.

How did the Potency turn out when `O=C1CCc2cccc3c2N1CC3` was run?
The Potency was “inactive”.

`C[C@H]1C/C=C/[C@@H]2[C@@H]3O[C@]3(C)[C@@H](C)[C@H]3[C@H](Cc4ccccc4)NC(=O)[C@]32OC(=O)O/C=C/[C@](C)(O)C1=O` was tested. Which Potency did it give?
The Potency was “inactive”.

With `CC[N+](C)(CC)CCC[n+]1c(-c2ccccc2)c2cc(N)ccc2c2ccc(N)cc21` as the compound, how does the Potency read?
The Potency was 5.01 µM (active).

Which Potency does the source give for `CN(C)C[C@H]1CCCC[C@]1(O)c1cccc(O)c1` here?
Its Potency is “inactive”.

With `CC(C)(Cc1c[nH]c2ccc(Cl)cc12)NCCOc1ccccc1OCC1CC1` as the compound, how does the Potency read?
The Potency was “inactive”.

`N#Cc1cc(Br)c(O)c(Br)c1` was tested. Which Potency did it give?
The Potency was “inactive”.

With `CCCCCCCCCCCCN=C(N)N` as the compound, how does the Potency read?
The Potency was “inactive”.

How did the Potency turn out when `COC([CH2][Hg])CNC(=O)c1ccccc1OCC(=O)O` (stereo not given) was run?
Its Potency is “inactive”.

`C[C@@H]1C[C@H]2CC[C@H](O2)[C@H](C)C(=O)O[C@@H](C)C[C@@H]2CC[C@@H](O2)[C@@H](C)C(=O)O[C@H](C)C[C@H]2CC[C@H](O2)[C@H](C)C(=O)O[C@@H](C)C[C@@H]2CC[C@@H](O2)[C@@H](C)C(=O)O1` was tested. Which Potency did it give?
Its Potency is “inactive”.

Which Potency does the source give for `CC(=O)[O][Sn]([c]1ccccc1)([c]1ccccc1)[c]1ccccc1` here?
The Potency was “inactive”.
